This passage reports inhibition results from PubChem BioAssay AID2521 (Sanford-Burnham Center for Chemical Genomics, 2010).

Each structure is given as a SMILES string. Screen size: about 330,000 compounds; about 1,100 (0.33%) were called active.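 How the source made its calls: active means inhibition above about 40% at 20 µM (limit read from the data); inactive means the rest.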 The full list was thinned out, with actives kept by preference.

Usually inhibition stands for the relative decrease from the control value, in per cent.

The target in this experiment is Apelin receptor (Homo sapiens) (UniProt P35414). Briefly: blockade of apelin-induced APJ beta-arrestin recruitment – CHO-K1 cells, beta-arrestin complementation, luminescence, primary screen (AID 2521).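 Further: cells challenged with 10 nM apelin-13 agonist together with compound; plate controls were apelin-13 plus DMSO wells for no effect and DMSO wells lacking apelin-13 for full effect.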 The settings on record: at 20 µM, hits give high values. For orientation: Activated receptors often draw arrestin, which recruitment assays turn into a signal.
Apelin receptor (Homo sapiens), sequence (P35414 whole entry, looked up): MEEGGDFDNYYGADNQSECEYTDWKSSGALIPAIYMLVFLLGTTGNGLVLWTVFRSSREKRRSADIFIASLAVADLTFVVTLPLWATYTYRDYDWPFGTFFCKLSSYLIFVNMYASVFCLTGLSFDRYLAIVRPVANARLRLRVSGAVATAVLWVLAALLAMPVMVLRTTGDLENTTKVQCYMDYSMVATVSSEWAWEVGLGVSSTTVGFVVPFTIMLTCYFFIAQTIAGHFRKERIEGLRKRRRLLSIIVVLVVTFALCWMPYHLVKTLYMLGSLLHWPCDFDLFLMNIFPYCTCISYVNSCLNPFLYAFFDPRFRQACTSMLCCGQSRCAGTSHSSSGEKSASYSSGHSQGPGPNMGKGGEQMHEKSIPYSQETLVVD
Consider `Cc1c(C(=O)N2CCCc3ccccc32)sc2nc(-c3ccccc3)cn12`, for which the inhibition was 21% (inactive).
With `O=[N+]([O-])c1ccc(N(CCO)Cc2ccccc2)c([N+](=O)[O-])c1` the figure was -2.49% (inactive).
Consider `COc1ccc(C(=O)NCC(=O)N/N=C/c2cccnc2)cc1`, for which the inhibition was 4.23% (inactive).
With `CCOC(=O)c1c(/N=C/C2C(=O)CC(C)(C)CC2=O)sc(C)c1C` the figure was 3.91% (inactive).
Next, `CC(=O)Nc1ccc(NC(=O)c2sc3nc4c(c(-c5ccc(C)cc5)c3c2N)CCC4)cc1`: 41.5% (active); `CCc1c(C)sc(NC(=O)c2cccs2)c1C(N)=O`: 1.68% (inactive); `COc1ccc(C(=O)NCC(=O)N/N=C/c2ccc([N+](=O)[O-])o2)cc1OC`: -1.61% (inactive).
As to `CC(=O)Nc1ccc(S(=O)(=O)Nc2nc3n(n2)C(c2ccccc2)CC(=O)N3)cc1` (configuration not stated), the inhibition is -9.74% (inactive).
Next, `COc1ccc(CCNC(=S)NC(=O)/C=C/c2ccc(C)cc2)cc1OC`: -38% (inactive); `O=C1Nc2ccc([N+](=O)[O-])cc2C1=Nc1cccc(CO)c1`: 66% (active); `Cc1nonc1OCCn1nnnc1N`: -11.5% (inactive).
With `CC(C)(C)C(=O)OCc1nc(-c2ccc(O)c(O)c2)cs1` the figure was -5.74% (inactive); with `Cc1ccc(N2CCN(S(=O)(=O)c3ccc(F)cc3)CC2)c(C)c1`, 17.5% (inactive).
Consider `Cc1ccc(C(=O)COC(=O)c2cccc(N3C(=O)c4c(C)nc5ccccc5c4C3=O)c2)cc1C`, for which the inhibition was -8.71% (inactive).
Next, `COc1ccc(CS(=O)/C(Cl)=C(/Cl)C(=O)Nc2ccc(OC)nc2)cc1` (configuration not stated): 67.6% (active); `CSCCC(NC(=O)COc1ccccc1)C(=O)OCCOc1ccc(Br)cc1` (configuration not stated): 0.665% (inactive); `CCCCC(=O)Nc1c2c(nn1-c1ccc([N+](=O)[O-])cc1)CS(=O)(=O)C2`: 9.67% (inactive).
With `COc1ccc(/C(C)=N\NC(=O)c2ccc(-c3ccccc3)cc2)c(F)c1` the figure was 8.03% (inactive); with `CCOC(=O)CCNC(=O)N1CCCC(C(=O)c2ccccc2SC)C1` (configuration not stated), -13.5% (inactive); with `O=C(CSc1cccc2cccnc12)N/N=C/c1cccnc1`, 41.8% (active).
Consider `CCCOc1ccc(N2CC(C(=O)Nc3ccccn3)CC2=O)cc1` (configuration not stated), for which the inhibition is -12.1% (inactive).
`COc1cccc(C(=O)N/N=C(\C)c2cccc(NC(=O)c3ccc(F)cc3)c2)c1OC`: the inhibition was -21.2% (inactive).
Next, `COc1ccc(N2CCN(C(=O)CCSCc3ccccc3F)CC2)cc1`: -13.7% (inactive).
Next, `COc1ccc(NC(=O)/C(Cl)=C(/Cl)S(=O)Cc2ccc(C)cc2)cn1` (configuration not stated): 89.8% (active).
With `CCOC(=O)C(CCOc1cccc(CC)c1)C(=O)OCC` the figure was 0.162% (inactive); with `Cc1cccc(N2CCC(NCc3c(C(=O)N4CCCCC4)nc4c(C)cccn34)CC2)c1`, -3.54% (inactive); with `CN(C)S(=O)(=O)c1cccc(NC(=S)NCc2ccc3c(c2)OCO3)c1`, 3.11% (inactive).
Regarding `COc1cccc(/C=C2/SC(=S)N(CC(=O)NC3C=CS(=O)(=O)C3)C2=O)c1` (configuration not stated), the inhibition is 2.32% (inactive).
With `COc1ccc(S(=O)(=O)N2CCOCC2)c(C)c1C` the figure was 3% (inactive).
With `Cc1csc(NC(=S)Nc2cccc(Cl)c2)n1` the figure was 40.6% (active); with `N#CCCN(CCC#N)c1nnc(-c2ccccc2)s1`, 1.67% (inactive).
As for `c1ccc(Cc2nn3c(Cn4cnc5ccccc54)nnc3s2)cc1`, the inhibition was 7.67% (inactive).
With `CC(=O)c1ccc(S(=O)(=O)N(C)CCCC(=O)N(C)Cc2ccccc2F)cc1` the figure was -6.03% (inactive).
With `CC(=O)/C(=N\Nc1ccc(Cl)cc1Cl)Sc1cccc2cccnc12` the figure was 50.3% (active).
Next, `O=C(CCc1nc2ccccc2c(=O)[nH]1)OCC(=O)c1cccc(Cl)c1`: 46% (active).
For `COc1ccc(S(=O)(=O)n2cnc3ccccc32)c(C)c1`, the inhibition was 2.56% (inactive).
Take `CC(C)(C)OC(=O)C[C@@H]1C/C=C\C[C@@H](CC(=O)NCCO)C(=O)N[C@H](Cc2c[nH]c3ccccc23)COC1=O`: the inhibition was 0.599% (inactive).
Next, `CC(=O)C1=C(O)C(=O)N(c2ccc(Br)cc2)C1c1ccc([N+](=O)[O-])cc1` (configuration not stated): 18.2% (inactive); `COc1ccc(-c2csc(Cc3nc(O)cs3)n2)cc1`: 66.3% (active); `Cc1cc(CNCc2c(C(=O)N(C)Cc3ccccc3)nc3ccccn23)nn1C`: 12.9% (inactive).
With `COCC(C)OC(=O)c1c(N)n(CCCN2CCOCC2)c2nc3ccccc3nc12` (configuration not stated) the figure was 10.9% (inactive); with `CC(=O)N1c2ccc(S(=O)(=O)N3CCC(C(=O)NCc4ccc(F)cc4)CC3)cc2CC1C` (configuration not stated), 7.14% (inactive).
Next, `Cn1cc[n+](C)c1COc1ccc(C=O)cc1`: -7.79% (inactive); `Cc1ccc(OCCCC(=O)Nc2ccc(N3CCOCC3)cc2)cc1`: 11.8% (inactive).
Turning to `COc1ccc(-c2csc(NC(=O)COC(=O)Cc3ccc(Cl)cc3Cl)n2)cc1`, the inhibition is 4.6% (inactive).
Next, `Brc1cc(Br)c(Oc2cc(Br)c(Br)cc2Br)cc1Br`: 11.9% (inactive); `Cc1c(C(=O)N2CCCc3ccccc32)oc2ccccc12`: 6.71% (inactive); `Cc1ccc(C(=O)OC(C)CN2CCOCC2)cc1` (configuration not stated): -14.4% (inactive).
Turning to `O=C(CN1CCN(c2ccc(Cl)cc2)CC1)c1ccccc1`, the inhibition was -15.1% (inactive).
Next, `O=C1C(Cc2ccc(O)cc2)NC(=S)N1Cc1ccccc1` (configuration not stated): 7.09% (inactive); `O=C(O)C1CCCN(CCC=C(c2ccccc2)c2ccccc2)C1` (configuration not stated): 6.7% (inactive).
With `CCC(=O)c1ccc(OC(=O)/C=C/c2cc(OC)c(OC)c(OC)c2)cc1` the figure was 20.9% (inactive); with `C/C(=N\NC(=O)c1ccccc1F)c1ccccn1`, 57.1% (active).
Next, `Cc1cccc(NC(=O)Cc2ccc(Br)cc2)n1`: -4.98% (inactive); `CCOC(=O)N/N=C/c1cccnc1`: 11.3% (inactive).
As to `CC(C)NC(=O)C(c1ccc(F)cc1)N(C(=O)CCC(=O)Nc1ccccn1)c1ccccc1F` (configuration not stated), the inhibition was 21.5% (inactive).
With `C=CCn1c(C(C)NC(=O)CC)nc2ccccc21` (configuration not stated) the figure was 8.11% (inactive); with `CSCCC(NC(=O)COc1ccccc1)C(=O)OCCOc1ccc(F)cc1` (configuration not stated), 4.85% (inactive); with `COc1cccc(CNC(=O)C(=O)NCCC2CCCCN2S(=O)(=O)c2ccc(C)cc2)c1` (configuration not stated), -56.9% (inactive).
With `S=C(NNC(=S)NC1CC2CCC1C2)NC1CC2C=CC1C2` (configuration not stated) the figure was 40.2% (active).
With `CCOc1ccc(NS(=O)(=O)c2ccc(Cl)c(C(=O)N(C)Cc3cccnc3)c2)cc1` the figure was 6.06% (inactive).
Take `COc1ccc(/C=N/N=C2/C(=O)Nc3ccccc32)cc1O`: the inhibition is -11.9% (inactive).
